A number with no mark means an inactive call. Records with an inconclusive call do not appear. Entries that show only a call come without a potency. Activity calls are given as the source filed them. Unless noted, calls come from the whole dose curve; as a rule, active = well fitted curve in the direction sought with a large enough effect; inconclusive = small, poorly fitted or top-dose-only effect, or another doubt; inactive = no such curve, though single readings can be large; an effect the other way counts as inactive or inconclusive.
Experiments:
[1] = AP1 Signaling Pathway (AID 357; active = well fitted curve in either direction with a large enough effect, not every such curve was filed as active;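 note: ME-180 reporter cells stimulated with EGF at its EC50 level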); conditions: ME-180 (cervical carcinoma) AP-1-bla reporter, EGF-induced, beta-lactamase ratio, 5 h; at 7.69 µM (top of the series) unless noted
How it was run: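 Cells are seeded overnight, exposed to compound titrations and an EC50 level of EGF for 5 hours at 37 °C, then loaded with CCF4 dye for 2.5 hours. Beta-lactamase activity under the AP-1 element is read as a blue/green ratio.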

[2] = Stat Signaling Pathway (AID 446; active = well fitted curve in either direction with a large enough effect, not every such curve was filed as active;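 note: ME-180 cervical cancer cells given 40 pM IL-6 alongside compound; SIE-controlled beta-lactamase reporter measured as 460/530 nm FRET emission ratio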)
How it was run: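 Normalization used AC90 stimulation (300 pM IL-6) and AC90 inhibition (125 nM pan-JAK inhibitor at 40 pM IL-6). The underlying signal is SIE-driven beta-lactamase in ME-180 cells after 5 h IL-6 exposure with compound.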

[3] = molecular target: Glucocorticoid receptor (Homo sapiens) (UniProt P04150); test: GR-EFC Redistribution (AID 451; calls by dose curve; note: potency is the fitted concentration of half-maximal effect); conditions: CHO-K1 GR-EFC translocation, beta-gal luminescence, 2 h
Sequence of Glucocorticoid receptor (Homo sapiens) (P04150 whole entry, looked up, the tested form may be a part): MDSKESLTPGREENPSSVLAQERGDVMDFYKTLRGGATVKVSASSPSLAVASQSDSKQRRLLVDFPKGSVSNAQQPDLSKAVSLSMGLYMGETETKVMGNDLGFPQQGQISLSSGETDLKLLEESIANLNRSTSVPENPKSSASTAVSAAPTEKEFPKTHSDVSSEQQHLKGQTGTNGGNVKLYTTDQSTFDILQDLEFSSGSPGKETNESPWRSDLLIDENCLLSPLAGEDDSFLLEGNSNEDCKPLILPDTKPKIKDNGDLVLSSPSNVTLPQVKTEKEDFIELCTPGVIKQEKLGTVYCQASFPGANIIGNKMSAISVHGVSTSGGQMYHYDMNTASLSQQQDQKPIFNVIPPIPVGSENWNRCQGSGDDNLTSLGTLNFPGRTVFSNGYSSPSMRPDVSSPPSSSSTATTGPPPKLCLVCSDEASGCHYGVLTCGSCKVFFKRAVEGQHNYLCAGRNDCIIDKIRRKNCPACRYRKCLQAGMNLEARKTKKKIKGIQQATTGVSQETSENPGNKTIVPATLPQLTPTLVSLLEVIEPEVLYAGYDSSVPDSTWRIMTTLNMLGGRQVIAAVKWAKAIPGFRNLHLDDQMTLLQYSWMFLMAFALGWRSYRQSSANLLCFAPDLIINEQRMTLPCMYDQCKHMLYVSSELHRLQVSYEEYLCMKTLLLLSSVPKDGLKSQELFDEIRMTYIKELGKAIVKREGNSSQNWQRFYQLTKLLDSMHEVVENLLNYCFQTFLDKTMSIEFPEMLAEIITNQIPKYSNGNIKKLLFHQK
How it was run: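 CHO-K1 cells expressing nuclear EA and GR-ED fragments of b-gal; compounds titrated up to 46 uM final, 2 h at 37 C. GR nuclear translocation read as complemented b-gal luminescence after 1 h RT detection.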

[4] = molecular target: 3',5'-cyclic-AMP phosphodiesterase 4B (Homo sapiens) (UniProt Q07343); test: qHTS Assay for Inhibitors of PDE-IV (AID 607; active = well fitted activation curve with a large enough effect in the main read-out, with a control signal flat, not every such curve was filed as active)
Sequence of 3',5'-cyclic-AMP phosphodiesterase 4B (Homo sapiens) (Q07343 whole entry, looked up): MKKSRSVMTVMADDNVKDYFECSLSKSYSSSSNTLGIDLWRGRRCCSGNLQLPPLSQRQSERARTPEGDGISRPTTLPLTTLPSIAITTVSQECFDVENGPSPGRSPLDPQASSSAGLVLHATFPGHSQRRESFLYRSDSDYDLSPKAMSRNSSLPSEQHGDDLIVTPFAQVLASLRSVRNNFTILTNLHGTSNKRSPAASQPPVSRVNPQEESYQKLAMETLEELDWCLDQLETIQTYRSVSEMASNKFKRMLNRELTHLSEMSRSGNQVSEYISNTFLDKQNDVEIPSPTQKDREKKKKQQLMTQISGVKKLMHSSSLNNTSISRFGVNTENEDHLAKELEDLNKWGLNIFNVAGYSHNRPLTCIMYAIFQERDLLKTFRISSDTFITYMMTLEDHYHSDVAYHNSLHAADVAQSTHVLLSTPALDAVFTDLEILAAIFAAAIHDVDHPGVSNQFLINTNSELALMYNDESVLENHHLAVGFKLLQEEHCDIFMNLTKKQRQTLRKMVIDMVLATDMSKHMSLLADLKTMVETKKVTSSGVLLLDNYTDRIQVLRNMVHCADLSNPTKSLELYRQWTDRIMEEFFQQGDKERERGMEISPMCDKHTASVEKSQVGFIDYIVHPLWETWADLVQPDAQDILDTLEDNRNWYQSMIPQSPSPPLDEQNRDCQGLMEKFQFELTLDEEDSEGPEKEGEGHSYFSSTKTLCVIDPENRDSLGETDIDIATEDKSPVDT
How it was run: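 HEK293 ACTOne cells with CNG channel (1000/well), endogenous PDE4; membrane potential dye, compounds up to 22.9 uM final. Fluorescence Ex 535/Em 590; RO 20-1724 (100 uM final) as reference.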

[5] = molecular target: Rap guanine nucleotide exchange factor 3 (Homo sapiens) (UniProt O95398); test: Confirmatory qHTS for antagonist of cAMP-regulated guanine nucleotide exchange factor 3 (EPAC1) (AID 1645880); conditions: EPAC1 Rap1B-BODIPY-GDP exchange, fluorescence; activity, negative = inhibition: at 115 µM (top of the series); note: nearly all actives have a fitted effect of over 55% in size
Sequence of Rap guanine nucleotide exchange factor 3 (Homo sapiens) (O95398 whole entry, looked up): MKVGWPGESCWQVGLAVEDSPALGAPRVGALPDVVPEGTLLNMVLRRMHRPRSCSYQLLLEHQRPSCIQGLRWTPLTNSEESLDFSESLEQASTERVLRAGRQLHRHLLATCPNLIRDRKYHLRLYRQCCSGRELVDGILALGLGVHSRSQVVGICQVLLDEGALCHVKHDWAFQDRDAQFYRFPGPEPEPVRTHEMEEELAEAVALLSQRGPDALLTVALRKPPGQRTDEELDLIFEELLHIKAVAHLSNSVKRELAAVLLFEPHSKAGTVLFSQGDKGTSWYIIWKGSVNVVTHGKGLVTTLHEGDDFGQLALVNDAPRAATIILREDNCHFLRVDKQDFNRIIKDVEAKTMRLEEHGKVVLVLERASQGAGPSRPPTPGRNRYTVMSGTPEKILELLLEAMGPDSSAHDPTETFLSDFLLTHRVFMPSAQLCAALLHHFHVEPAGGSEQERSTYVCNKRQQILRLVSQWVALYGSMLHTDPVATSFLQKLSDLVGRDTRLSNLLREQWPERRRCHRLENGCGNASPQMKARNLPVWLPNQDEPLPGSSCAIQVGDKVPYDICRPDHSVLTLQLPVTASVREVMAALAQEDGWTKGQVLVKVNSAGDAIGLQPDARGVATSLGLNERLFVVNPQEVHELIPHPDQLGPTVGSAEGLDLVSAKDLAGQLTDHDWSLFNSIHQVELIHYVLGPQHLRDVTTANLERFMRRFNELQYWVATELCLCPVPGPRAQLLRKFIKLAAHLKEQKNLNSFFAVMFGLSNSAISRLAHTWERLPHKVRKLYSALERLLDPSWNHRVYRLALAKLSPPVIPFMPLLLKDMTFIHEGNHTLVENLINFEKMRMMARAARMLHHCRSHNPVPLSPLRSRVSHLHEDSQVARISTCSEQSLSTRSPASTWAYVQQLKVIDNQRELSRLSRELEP
How it was run: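 Released BODIPY-GDP fluoresces less than Rap1-bound BODIPY-GDP; the signal is followed at 480/540 nm at 5-min intervals over 30 min, after 5 min at room temperature. Reactions contain 100 nM EPAC1, 250 nM RAP1B-BODIPY-GDP and 50 uM GDP; results are normalized to ATA and DMSO.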

[6] = molecular target: Rap guanine nucleotide exchange factor 3 (Homo sapiens) (UniProt O95398); test: Confirmatory qHTS for agonist of cAMP-regulated guanine nucleotide exchange factor 3 (EPAC1) (AID 1645881); note: nearly all actives have a fitted effect of over 75% in size; note: potency is the fitted concentration of half-maximal effect;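 for activation: EPAC1 catalysed release of BODIPY-GDP from Rap1B seen as fluorescence loss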
[7] = molecular target: Rap guanine nucleotide exchange factor 4 (Homo sapiens) (UniProt Q8WZA2); test: Confirmatory qHTS for agonist of cAMP-regulated guanine nucleotide exchange factor 4 (EPAC2) (AID 1645884);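 note: nucleotide exchange releases bodipy-GDP from Rap1 and this lowers its fluorescence; nearly all actives have a fitted effect of over 65% in size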; note: potency is the fitted concentration of half-maximal effect
Sequence of Rap guanine nucleotide exchange factor 4 (Homo sapiens) (Q8WZA2 whole entry, looked up): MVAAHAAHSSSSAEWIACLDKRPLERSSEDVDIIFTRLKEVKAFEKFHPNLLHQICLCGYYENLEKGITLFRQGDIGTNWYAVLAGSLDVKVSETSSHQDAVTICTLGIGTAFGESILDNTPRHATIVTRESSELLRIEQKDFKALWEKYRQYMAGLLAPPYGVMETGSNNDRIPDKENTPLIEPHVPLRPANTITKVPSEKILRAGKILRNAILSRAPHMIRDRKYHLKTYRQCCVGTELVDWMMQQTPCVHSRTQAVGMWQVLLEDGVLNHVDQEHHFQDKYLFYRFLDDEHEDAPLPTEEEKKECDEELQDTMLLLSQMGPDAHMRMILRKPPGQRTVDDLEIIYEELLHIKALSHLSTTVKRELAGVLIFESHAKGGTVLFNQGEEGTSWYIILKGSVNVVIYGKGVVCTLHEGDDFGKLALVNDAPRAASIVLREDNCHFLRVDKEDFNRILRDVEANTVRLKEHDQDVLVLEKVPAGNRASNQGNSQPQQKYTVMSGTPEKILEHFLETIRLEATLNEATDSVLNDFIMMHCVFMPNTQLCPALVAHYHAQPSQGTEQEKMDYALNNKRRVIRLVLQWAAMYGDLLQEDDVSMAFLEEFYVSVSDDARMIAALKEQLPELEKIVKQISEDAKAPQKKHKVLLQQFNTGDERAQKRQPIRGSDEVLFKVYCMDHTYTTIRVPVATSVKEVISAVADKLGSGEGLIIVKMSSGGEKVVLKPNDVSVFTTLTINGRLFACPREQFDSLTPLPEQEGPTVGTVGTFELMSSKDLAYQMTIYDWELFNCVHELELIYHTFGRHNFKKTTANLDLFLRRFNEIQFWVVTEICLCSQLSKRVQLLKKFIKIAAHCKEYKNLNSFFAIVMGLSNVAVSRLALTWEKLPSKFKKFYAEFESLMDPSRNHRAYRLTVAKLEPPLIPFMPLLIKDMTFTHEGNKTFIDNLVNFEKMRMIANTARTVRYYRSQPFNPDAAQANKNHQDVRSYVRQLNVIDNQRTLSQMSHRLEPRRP

[8] = molecular target: Rap guanine nucleotide exchange factor 4 (Homo sapiens) (UniProt Q8WZA2); test: Confirmatory qHTS for antagonist of cAMP-regulated guanine nucleotide exchange factor 4 (EPAC2) (AID 1645885); note: nearly all actives have a fitted effect of over 25% in size; note: potency is the fitted concentration of half-maximal effect
[9] = molecular target: Tumor susceptibility gene 101 protein (Homo sapiens) (UniProt Q99816); test: qHTS Assay for Iinhibitors of HIV-1 Budding by Blocking the Interaction of PTAP/TSG101: Hit Validation (AID 651600); note: potency is the fitted concentration of half-maximal effect; nearly all actives have a fitted effect of over 70% in size
Sequence of Tumor susceptibility gene 101 protein (Homo sapiens) (Q99816 whole entry, looked up, the tested form may be a part): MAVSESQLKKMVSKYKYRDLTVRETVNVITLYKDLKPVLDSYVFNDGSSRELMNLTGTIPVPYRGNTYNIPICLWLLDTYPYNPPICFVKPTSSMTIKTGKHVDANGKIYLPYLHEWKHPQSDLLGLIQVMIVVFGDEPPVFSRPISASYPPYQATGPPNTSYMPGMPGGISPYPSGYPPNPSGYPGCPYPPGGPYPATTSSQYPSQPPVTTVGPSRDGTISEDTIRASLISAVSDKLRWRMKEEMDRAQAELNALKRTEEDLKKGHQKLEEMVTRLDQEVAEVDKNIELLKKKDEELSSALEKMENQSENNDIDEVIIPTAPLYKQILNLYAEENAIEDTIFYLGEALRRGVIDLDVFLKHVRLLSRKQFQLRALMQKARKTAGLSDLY
How it was run: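 FITC-PTAP peptide (50 nM final) binding to Tsg101 binding domain (10 uM final) was measured by polarization after 20 min at r.t. with compounds, in 10 mM HEPES pH 7.5 buffer with 0.15 M NaCl and 0.01% Tween 20.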

[10] = molecular target: Rap guanine nucleotide exchange factor 3 (Homo sapiens) (UniProt O95398); test: Counterscreen qHTS for agonist of cAMP-regulated guanine nucleotide exchange factor 3 (EPAC1) (AID 1645889); note: potency is the fitted concentration of half-maximal effect; nearly all actives have a fitted effect of over 40% in size
How it was run: (§1)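 Rap1B–BODIPY-GDP (250 nM) with 50 uM GDP; compounds pin-transferred to 9.74 nM–152 uM final (activator) or from 7.32 nM upwards (inhibitor). Fluorescence Ex/Em 480/540 nm read at 5 and 30 min, then after adding cAMP or buffer, at room temperature.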

[11] = molecular target: Lysosomal acid glucosylceramidase (Homo sapiens) (UniProt P04062); test: Glucocerebrosidase-p2 (AID 348; in the data active = potency below about 10 µM; note: potency is the fitted concentration of half-maximal effect); conditions: purified GBA, blue fluorogenic substrate, 40 min
Sequence of Lysosomal acid glucosylceramidase (Homo sapiens) (P04062 whole entry, looked up): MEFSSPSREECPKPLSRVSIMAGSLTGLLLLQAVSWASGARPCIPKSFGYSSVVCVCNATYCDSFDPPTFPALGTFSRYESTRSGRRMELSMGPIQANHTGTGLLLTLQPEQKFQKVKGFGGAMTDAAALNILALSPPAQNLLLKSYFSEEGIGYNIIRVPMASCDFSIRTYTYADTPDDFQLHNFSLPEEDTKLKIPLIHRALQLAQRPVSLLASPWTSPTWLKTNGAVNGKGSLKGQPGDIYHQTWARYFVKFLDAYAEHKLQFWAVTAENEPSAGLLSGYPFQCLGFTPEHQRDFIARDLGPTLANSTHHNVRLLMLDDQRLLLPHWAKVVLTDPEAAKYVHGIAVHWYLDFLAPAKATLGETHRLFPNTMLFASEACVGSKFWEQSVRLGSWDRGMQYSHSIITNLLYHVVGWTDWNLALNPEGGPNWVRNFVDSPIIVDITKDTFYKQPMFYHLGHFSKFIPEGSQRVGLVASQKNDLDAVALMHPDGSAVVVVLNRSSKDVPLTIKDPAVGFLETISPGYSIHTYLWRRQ
How it was run: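 Normal human glucocerebrosidase (0.2 nM) with blue fluorogenic substrate (80 uM final) in citrate/phosphate pH 5.9 with 10mM sodium taurocholate, 0.01% tween-20; 40 min RT, NaOH/glycine stop; fluorescence Ex 365/Em 440; AC50 from a titration from 0.6 nM upwards.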

[12] = molecular target: Cytochrome P450 1A2 (Homo sapiens) (UniProt P05177); test: p450-cyp1a2 (AID 410; calls by dose curve; note: potency is the fitted concentration of half-maximal effect)
How it was run: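 Luminescent demethylation readout: Luciferin-ME (100uM, equal to Km) turned over by 20nM CYP1A2 for 60 min at room temperature after NADPH regeneration addition, following 10 min compound preincubation. Normalization used 57 uM furafylline as full inhibition.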

[13] = NFAT Signaling Pathway (AID 444; active = well fitted curve in either direction with a large enough effect, not every such curve was filed as active;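 note: carbachol stimulus at about its EC50 of 1 µM final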); conditions: Jurkat NFAT-bla M1, carbachol, beta-lactamase ratio, 5 h; at 7.69 µM (top of the series) unless noted
How it was run: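 Jurkat cells with NFAT-driven β-lactamase reporter and co-expressed M1 receptor, stimulated with carbachol (final 1 uM, ~EC50), compound titration, 5 h at 37 °C. CCF4 loaded 1 h at RT; 460/530 nm ratio gave %activity and AC50.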

[14] = molecular target: Glucocorticoid receptor (Homo sapiens) (UniProt P04150); test: GR-GFP Redistribution (AID 450;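 active = compounds whose dose series gives a full or clear partial fitted curve of increased nuclear translocation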; note: potency is the fitted concentration of half-maximal effect); conditions: U2OS GR-GFP nuclear translocation, laser cytometry, 2 h
[15] = molecular target: Mitogen-activated protein kinase 10 (Mus musculus) (UniProt Q61831); test: JNK3 AlphaScreen Assay (AID 530; active = well fitted curve in either direction with a large enough effect, not every such curve was filed as active;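 note: kinase came from lysate of stimulated human HepG2 cells; signal reports phosphorylation of biotinylated GST-cJun 1-79 at Ser73 with 10 µM ATP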)
How it was run: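 Activity was read by AlphaScreen after JNK3-containing HepG2 lysate (cytokine pre-activated) phosphorylated biotinylated GST-cJun with 10 uM ATP at room temperature. Phospho-Ser73 cJun antibody with Protein-A acceptor beads provided detection.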

[16] = molecular target: Cytochrome P450 2C19 (Homo sapiens) (UniProt P33261); test: qHTS Assay for Inhibitors and Substrates of Cytochrome P450 2C19 (AID 899); note: potency is the fitted concentration of half-maximal effect; nearly all actives have a fitted effect of over 60% in size
How it was run: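 5 nM human CYP2C19 with 10uM Luciferin-H EGE (at KM) in 50mM KPO4, compound preincubated 10 min at 37C, then NADPH regeneration for 60 min at 37C. Luciferin read by luminescence after detection reagent; normalized to 57uM ketoconazole as full inhibition.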

[17] = molecular target: Rap guanine nucleotide exchange factor 3 (Homo sapiens) (UniProt O95398); test: Counterscreen qHTS for antagonist of cAMP-regulated guanine nucleotide exchange factor 3 (EPAC1) (AID 1645888)
How it was run: as §1

[18] = Confirmation and Secondary Assay for Modulators of Hemoglobin Beta Chain Splicing at IVS2 654 locus (AID 910);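 note: HeLa cells stably carrying EGFP split by mutant beta-globin IVS2-654 intron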
How it was run: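 HeLa cells stably expressing EGFP interrupted by β-globin IVS2-654 intron, seeded overnight in Opti-MEM/2% FCS, then treated 2 days at 37 °C. Restored splicing read as total peak GFP intensity per well by laser scanning cytometry (488 nm excitation, 500–520 nm emission); 500 nM antisense PNA as control.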

[19] = Confirmation and Secondary Assay for Modulators of Hemoglobin Beta Chain Splicing at IVS2 705 locus (AID 930);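 note: HeLa cells stably expressing the EGFP-705 splicing reporter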
How it was run: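 Restored EGFP fluorescence after 2-day compound exposure reports splicing correction in IVS2-705 EGFP reporter HeLa cells; positive control was 500 nM splice-blocking PNA oligo. Signal measured as well total peak GFP intensity (488 nm excitation).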

[20] = molecular target: Ubiquitin carboxyl-terminal hydrolase 1 (Homo sapiens) (UniProt O94782); test: Inhibitors of USP1/UAF1: Pilot qHTS (AID 504865);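 note: rhodamine fluorescence freed from ubiquitin-rhodamine substrate followed over time; top concentration of the series differs between compounds; nearly all actives have a fitted effect of over 35% in size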
How it was run: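 Deubiquitinase activity followed as kinetic rhodamine fluorescence release from 150 nM Ub-Rho. 1 nM USP1/UAF1 with compound, after 15 min room-temperature preincubation, in HEPES pH 7.8 buffer containing TCEP, EDTA, BSA and Tween-20.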

[21] = molecular target: Dual specificity protein kinase CLK4 (Homo sapiens) (UniProt Q9HAZ1); test: qHTS Assay for Inhibitors of CDC-like Kinase 4 (Kinase-Glo Assay) (AID 1770); note: nearly all actives have a fitted effect of over 65% in size
Sequence of Dual specificity protein kinase CLK4 (Homo sapiens) (Q9HAZ1 whole entry, looked up): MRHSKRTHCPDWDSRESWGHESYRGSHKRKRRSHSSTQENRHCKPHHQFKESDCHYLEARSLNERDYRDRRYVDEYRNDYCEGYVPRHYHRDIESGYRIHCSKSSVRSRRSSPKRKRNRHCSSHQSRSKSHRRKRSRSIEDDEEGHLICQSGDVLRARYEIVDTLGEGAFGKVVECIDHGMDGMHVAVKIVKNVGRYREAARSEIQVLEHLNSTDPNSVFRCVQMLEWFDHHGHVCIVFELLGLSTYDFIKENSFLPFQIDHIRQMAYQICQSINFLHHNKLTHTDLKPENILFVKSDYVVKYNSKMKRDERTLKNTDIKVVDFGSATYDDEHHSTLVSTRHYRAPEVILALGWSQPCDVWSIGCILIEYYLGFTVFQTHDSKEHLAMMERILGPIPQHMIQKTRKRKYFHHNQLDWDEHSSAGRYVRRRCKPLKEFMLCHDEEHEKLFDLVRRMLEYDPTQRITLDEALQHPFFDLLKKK
How it was run: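 Luminescent ATP-depletion read-out (Kinase-Glo) after 4.5 h room-temperature reaction of Clk4 (25 nM final) with RS peptide (100 uM) and ATP (1 uM), pH 7.5 Tris buffer with MgCl2 and DTT.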

[22] = molecular target: Dual specificity protein kinase CLK4 (Homo sapiens) (UniProt Q9HAZ1); test: qHTS Assay for Inhibitors of CDC-like Kinase 4 (ADP-Glo Assay) (AID 1771); note: nearly all actives have a fitted effect of over 70% in size
How it was run: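 ADP production was read by ADP-Glo luminescence after residual ATP depletion, following 1 h room-temperature reaction of 25 nM Clk4, 1 uM ATP and 100 uM RS peptide with MgCl2, EGTA, DTT and Triton X-100.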

[23] = molecular target: Dual specificity protein kinase CLK4 (Homo sapiens) (UniProt Q9HAZ1); test: qHTS Assay for Inhibitors of CDC-like Kinase 4 (ADP-FP Assay) (AID 1795);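 note: recombinant human CLK4 phosphorylating RS repeat peptide at 1 µM ATP; nearly all actives have a fitted effect of over 60% in size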
How it was run: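 Kinase activity was measured as ADP production using Transcreener orange tracer (4 nM) and ADP antibody (1 ug/mL) fluorescence polarization, with ADP calculated from a calibration curve. The 1 h reaction contained 6.25 nM Clk4, 1 uM ATP and 100 uM RS peptide at pH 7.5 with Mg2+.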

O=C(c1ccco1)N1CCC2(CC1)CN(c1cccc(-c3ccccc3)c1)C2
activity change, negative = inhibition [1]: -23.1% | outcome [2]: inactive | Potency [3]: > 46 µM | Potency [4]: inactive | Potency [5]: inactive | Potency [6]: inactive | Potency [7]: inactive | Potency [8]: inactive

CC(=O)Nc1ccc(N2C(=O)c3cccc4c(O)ccc(c34)C2=O)cc1
Potency [9]: 2.31 µM (active) | Potency [5]: inactive | Potency [6]: 79.4 µM (active) | Potency [7]: 112 µM (active) | Potency [8]: inactive | Potency [10]: 39.8 µM (active)

O=c1cnc2cnc(Oc3ccccc3)nc2n1Cc1cccs1
Potency [11]: > 11.4 µM | Potency [12]: 7.94 µM (active) | activity change, negative = inhibition [13]: -1.41% | outcome [2]: inactive | Potency [14]: > 9.22 µM | Potency [3]: > 46 µM | Potency [15]: inactive | Potency [16]: 1.26 µM (active) | Potency [5]: inactive | Potency [6]: inactive | Potency [7]: inactive | Potency [8]: 15.6 µM (active)

CC(=O)C1C(=O)C=C(c2cccs2)CC1c1ccccc1 (centres undefined)
Potency [5]: inactive | Potency [6]: inactive | activation [7]: -4.19% [at 17.1 µM, percent relative to cAMP agonist control] | activity change, negative = inhibition [17]: 2.3% [at 30.8 µM]

CC1(C)C(OC(=O)CCC(=O)O)CC[C@]2(C)C1CC[C@@]1(C)C2C(=O)C=C2[C@@H]3C[C@@](C)(C(=O)O)CC[C@]3(C)CCC21C (some centres undefined)
Potency [18]: inactive | Potency [19]: inactive | Potency [20]: inactive | Potency [5]: inactive | Potency [6]: inactive | Potency [7]: inactive | Potency [8]: 15.6 µM (active)

CCOC(=O)C1(O)Oc2cc(OC)cc(OC)c2C(=O)C1c1ccccc1 (centres undefined)
Potency [18]: inactive | Potency [19]: inactive | Potency [5]: inactive | Potency [6]: inactive | Potency [7]: inactive | Potency [8]: inactive

COc1cccc(Cn2c(=O)c(CCc3ccccc3)nc3cnc(N4CCN(C)CC4)nc32)c1
Potency [11]: > 11.4 µM | activity change, negative = inhibition [1]: -3.73% | activity change, negative = inhibition [13]: 8.33% | outcome [2]: inactive | Potency [14]: > 9.22 µM | Potency [15]: inactive | Potency [4]: inactive | Potency [16]: 7.94 µM (active) | Potency [21]: inactive | Potency [22]: inactive | Potency [23]: inactive | Potency [20]: inactive | Potency [5]: inactive | Potency [6]: inactive | Potency [7]: inactive | Potency [8]: inactive

COc1ccc(/C=C2\N=C(SC)N(c3ccccc3OC)C2=O)cc1
Potency [5]: inactive | Potency [6]: inactive | activation [7]: 7.24% [at 17.1 µM, percent relative to cAMP agonist control] | activity change, negative = inhibition [17]: -8.08% [at 30.8 µM]

Nc1ccc2cc3[nH]c4cc(N)ccc4c3nc2c1
Potency [9]: 0.366 µM (active) | Potency [5]: inactive | Potency [6]: 100 µM (active) | Potency [7]: 100 µM (active) | Potency [8]: inactive | Potency [10]: 63.1 µM (active)

Source: PubChem BioAssay (NCATS)
